Entries with a potency or affinity are not part of this list.
What follows are molecules tested on Cryptococcus neoformans. Conditions: Concentration 32 ug.mL-1; ASSAY_TEST Inhibition of Fungal Growth; detection method Resazurin; Absorption (OD600-OD570); plate type 384well; NBS; CORNING #3640.

Row | SMILES | Inhibition
1 | CCOC(=O)c1cc2ccccc2[nH]1 | -5.94%
2 | Cc1nn(-c2ccccc2)c2ncnc(NCc3ccccc3)c12 | -3.05%
3 | Cc1ccc(C2c3ccc4ccccc4c3Oc3nc4c(c(N)c32)CCCC4)cc1.Cl (stereo not drawn) | 0.21%
4 | COc1cc(C2CC2(N)C(=O)O)ccc1O (stereo not drawn) | -0.8%
5 | N#CC1(Br)C(=NBr)Oc2ccc3ccccc3c2C1c1ccccc1[N+](=O)[O-] (stereo not drawn) | -80.32%
6 | COc1cccc(-c2c(C#N)c(=O)oc3c2ccc2ccccc23)c1 | -2.58%
7 | CC1=C(C(=O)O[C@@H]2C[C@@]3(C)CC[C@H]2C3(C)C)C(c2ccccc2)C(C#N)=C(N)O1 (stereo partly drawn) | -2.45%
8 | NC1(C(=O)O)CC1c1ccc2c(c1)OCO2 (stereo not drawn) | -2.53%
